Molecules are shown by their SMILES. Several values for one entry are separate records, joined by “and”; a condition that tells them apart may be missing. Equal values may be shown once. The source holds several records for some structures; these can differ, active in one and inactive in another. Activity calls are given as the source filed them. Rule for the calls: active = hit-call score of the fitted dose curve at least 0.9, where 1 is the maximum; inactive = score below 0.9.

This experiment is described as follows: CCTE_Shafer_MEA_dev_network_spike_number: CCTE's Neural Network Formation Assay for Number of Network Spikes, Shafer Lab (AID 2284048).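 For AC50: fit as a loss of signal meaning fewer network spikes than DMSO.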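 Note: synchronized bursts across electrodes counted on days 5 7 9 12 and integrated as AUC.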 The gist of the method:
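Primary rat cortical neurons were seeded at 1.5 x 10^5 cells/well on PEI-coated 16-electrode MEA wells with laminin, exposed from plating day 0, compound renewed at DIV 5 and 9. Network spikes were recorded on days 5, 7, 9, 12 and summarized as trapezoidal AUC versus DMSO.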
As for `Brc1cc(Br)c(Oc2cc(Br)c(Br)cc2Br)cc1Br`, the call was inactive. As to `CC(C)O`, the molecule was called inactive. The same measure, in the same setting: with `F` the entry was “inactive”; with `CC(=O)N[C@@H](CC(=O)O)C(=O)O`, “inactive”; with `CCCCCC=C(C)C(CC)CCO` (stereo unspecified), “inactive”. As a reminder, the AC50 is the concentration giving half of the maximal activity seen. Turning to `BrC1CC(Br)CC(Br)CC(Br)CC(Br)CC(Br)C1` (stereo unspecified), the AC50 was 8.72 µM (active). `C[C@@H]1CC[C@@H](C(C)(C)O)[C@H](O)C1`: the result was inactive. On the same count and under the same terms, the result for `CC(C)c1nn(C(=O)NC(C)(C)C)c(=O)n1N` reads “inactive”. Same read-out and setting: with `[O]=[V]([OH])([OH])[OH]` the entry was “inactive”; with `CCc1ccccc1`, “inactive”.

Take `CN(C)CCCn1cc(C2=C(c3c[nH]c4ccccc34)C(=O)NC2=O)c2ccccc21`: the AC50 is 264 nM (active) and 467 nM (active) and 1.58 µM (active); the outcome was inactive. With `CCCCCC(C)(CC)C(=O)NC` (stereo unspecified), the call was inactive.

Take `Cc1[nH]n(C)c(=O)c1C(=O)c1ccc(C(F)(F)F)cc1S(C)(=O)=O`: the molecule was called inactive.

Regarding `CC(CNC(=S)[S-])NC(=S)[S-].[Zn+2]` (stereo unspecified), the AC50 is 8.44 µM (active). On the same count and under the same terms, with `C[C@@H]1CCO[C@H]2Cn3cc(C(=O)NCc4ccc(F)cc4F)c(=O)c(O)c3C(=O)N12` the figure was 1.54 µM (active).

(Values after PubChem BioAssay (EPA / NIEHS).)
